In the library only some 2.4% were active in any assay of this set; here they are far more common.
D2 ag-1: D2 dopamine receptor (human) agonism; activation, % at 2 µM; HEK293 T-REx D2 cells, calcium flux agonist mode; P14416; actives 0.53% (n = 340,000); AID 485358;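 active means activation over 3 SD above normal in the single-dose calcium agonist read, cut at about 30% in these data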; further: 0% is about no effect
Target sequence (P14416 whole entry, looked up): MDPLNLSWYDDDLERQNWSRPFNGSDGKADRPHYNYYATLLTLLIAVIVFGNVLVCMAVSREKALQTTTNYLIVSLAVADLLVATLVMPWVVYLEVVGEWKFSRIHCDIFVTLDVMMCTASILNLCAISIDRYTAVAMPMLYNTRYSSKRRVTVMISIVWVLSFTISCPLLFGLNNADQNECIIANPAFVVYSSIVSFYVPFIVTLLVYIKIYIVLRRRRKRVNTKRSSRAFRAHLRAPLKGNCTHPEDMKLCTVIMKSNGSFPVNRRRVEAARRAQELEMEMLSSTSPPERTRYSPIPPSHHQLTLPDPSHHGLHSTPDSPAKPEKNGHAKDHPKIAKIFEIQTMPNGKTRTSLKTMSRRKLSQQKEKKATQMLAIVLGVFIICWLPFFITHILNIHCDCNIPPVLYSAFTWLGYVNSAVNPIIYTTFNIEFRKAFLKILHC
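Calcium-flux readout, 1 cycle/sec over 180 s following compound pin transfer, in inducible HEK293 Trex D2 cells (force-coupled); dopamine controls included. Positive calcium responses during this window marked compounds as potential agonists.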
D2 PAM-1: D2 dopamine receptor (human) potentiation | P14416 | HEK293 T-REx D2, calcium flux, EC20 dopamine potentiation | potentiation, % at 10 µM | actives 0.34% (n = 340,000);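 active means potentiation over 3 SD above the plate norm, cut at about 30% in these data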; further: 0% is about no effect
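Using a no-wash calcium dye in inducible, force-coupled HEK293 Trex cells expressing D2, we tracked fluorescence each second for 180 s after compound, then for 180 s after EC20 dopamine to detect augmented signalling.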
D2 PAM-2: human D2 receptor positive allosteric modulation. DiscoveRx D2 beta-arrestin cells, luminescence, 90 min; 100% = 57 uM dopamine signal. potentiation, % (concentration not given with the values). actives 0.23% (n = 360,000). AID 624464; in the data active means potentiation above about 50%; inconclusive means mostly about 30% to 49%
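PathHunter D2 cells, attached overnight at 37 deg C, received compound in DMSO plus dopamine at EC20 (50 nM final) for 90 min at 37 deg C. Beta-arrestin recruitment was read as luminescence after 1 h with detection reagent at ambient temperature.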
D2 antag: D2 dopamine receptor (human) antagonism. P14416. HEK293 TREx D2 cells, calcium flux, dopamine EC80. inhibition, % at 10 µM. actives 2% (n = 340,000); in the data active means inhibition above about 30%; inactive means below that, where a call was filed; further: 0% is about no effect
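Calcium flux kinetic readout in an inducible HEK293 TREx D2 line plated overnight at 30 C. After 180 s compound exposure, an EC80 dopamine challenge follows with another 180 s kinetic read to detect antagonism.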
D2 ag-2: human D2 receptor agonism in beta-arrestin assay | DiscoveRx PathHunter D2 beta-arrestin, luminescence, 90 min; 100% = 57 uM dopamine signal | activation, % (no concentration beside the values) | actives 0.084% (n = 360,000) | AID 624465; in the data active means activation above about 40%; inconclusive means between about 15% and that limit
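Agonist mode: compounds alone added to overnight-plated D2 PathHunter cells for 90 min at 37 C, with 57 uM final dopamine (EC100) defining full response. Beta-arrestin recruitment detected by chemiluminescent reagent, read after 1 h at ambient temperature.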
D3 arrestin ag: confirmation of human D3 dopamine receptor agonists, beta-arrestin; actives 4% (n = 2,300); shares compounds with D2 ag-1; Potency, µM (top dose mostly 76.9 µM), for inactives: at the highest dose activation, most hits filed as activators; DiscoveRx D3 beta-arrestin cells, luminescence, 90 min;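 further: potency means the concentration at half of the fitted maximal effect; 100% = dopamine control response; nearly all actives have a fitted effect of over 70% in size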
D2 ag-3: counter-screen for D3 agonists: human D2 dopamine receptor agonism; shares compounds with D2 ag-1; DiscoveRx PathHunter D2 beta-arrestin, luminescence, 90 min; response scale: percent relative to full dopamine signal; Potency, µM (doses to about 76.9 µM), for the others: at the highest dose activation, usual class: activators; actives 5.9% (n = 2,300); AID 720507; further: potency means the concentration at half of the fitted maximal effect; % of control where 0% means no effect; nearly all actives have a fitted effect of over 70% in size
Active calls of the source: *; ! = a repeat was not active. Unless noted, the call rests on the fitted dose curve; in most records, active means well fitted activation curve with a large enough effect; inconclusive means small, poorly fitted or top-dose-only effect; inactive means flat fitted curve, though single readings scatter.

Results for CC(=O)c1ccc(OC(C)C(=O)OCC(=O)NCCc2ccccc2)cc1 (stereo not given) ?
D2 ag-1: 0.1; D2 PAM-1: 6.6; D2 PAM-2: 7.5; D2 antag: 18.2; D2 ag-2: 0.7; D3 arrestin ag: 2.5%; D2 ag-3: -1.4%

How did Cc1ccc(S(=O)(=O)N2CCN(Cc3cc(Br)ccc3O)CC2)cc1 do in these assays?
D2 ag-1: -0.6; D2 PAM-1: 3.6

How did O=C(NCCCN1CCN(c2ccccc2F)CC1)C1CCN(S(=O)(=O)c2cccs2)CC1 do in these assays?
D2 ag-1: 70.2*; D2 PAM-1: -17.8; D2 PAM-2: 18.3; D2 antag: 74.7*; D2 ag-2: inconclusive; D3 arrestin ag: inconclusive; D2 ag-3: 10µM*

How did Cc1cc(C)c(CN2CCN(CCCn3ccc(NC(=O)OCc4ccccc4)nc3=O)CC2)c(C)c1 do in these assays?
D2 PAM-2: -21.0; D2 ag-2: -1.6

How did O=C(c1ccc(Br)cc1)c1coc2ccc(O)cc12 do in these assays?
D2 PAM-2: 5.1; D2 ag-2: 0.7

Results for CCOc1ccc(-n2c(SCc3nc(-c4ccc(C)cc4)no3)nnc2-c2ccncc2)cc1 ?
D2 ag-1: 47.4*; D2 PAM-1: -20.8; D2 PAM-2: -8.4; D2 antag: 10.4; D2 ag-2: -3.6; D3 arrestin ag: -8.4%; D2 ag-3: -0.7%

What do the screens show for `COc1ccc(NCc2nnc(SCC(=O)NCc3ccco3)n2-c2ccccc2OC)cc1`?
D2 ag-1: -0.7; D2 PAM-1: 6.0; D2 PAM-2: -18.2; D2 antag: 10.6; D2 ag-2: -4.9

Results for COc1ccc(O)c(-c2nc(N)nc(N)n2)c1 ?
D2 ag-1: 0.3; D2 PAM-1: 13.9; D2 PAM-2: -4.9; D2 antag: -10.6; D2 ag-2: -0.9; D3 arrestin ag: -3.6%; D2 ag-3: -3.9%

How did COc1ccc(CN2C3CCC2CC(NC(=O)c2cc(OC)c(OC)c(OC)c2)C3)cc1 (stereo not given) do in these assays?
D2 PAM-1: -28.2; D2 PAM-2: -3.0; D2 ag-2: -5.7

How did CC(=O)Nc1cccc(C(=O)NCc2ccc3c(c2)CCN3C(=O)c2ccc(F)cc2)c1 do in these assays?
D2 ag-1: 0.1; D2 PAM-1: -12.5

How did C(=N\Nc1nc(-c2ccccc2)cs1)/c1ccncc1 do in these assays?
D2 ag-1: 0.9; D2 PAM-1: -5.0; D2 PAM-2: -5.1; D2 antag: -14.9; D2 ag-2: 4.0

How did FC(F)(F)c1ccc(Cl)c(NC2=NCCCCC2)c1 do in these assays?
D2 ag-1: 53.1*; D2 PAM-1: -19.3; D2 PAM-2: -9.9; D2 antag: 11.5; D2 ag-2: -5.6; D3 arrestin ag: -0.7%; D2 ag-3: 13.1%

What do the screens show for `COCc1cc(C)nc(OCC(=O)N/N=C/c2ccc(O)cc2)c1C#N`?
D2 ag-1: 50.5*; D2 PAM-1: -17.7; D2 PAM-2: -18.7; D2 antag: 0.1; D2 ag-2: -3.6; D3 arrestin ag: 4.7%; D2 ag-3: 0.8%

What do the screens show for `COc1cc(OC)cc(-c2c(-c3cccs3)c3cc(-c4ccc(SC)cc4)ccc3n2C)c1`?
D2 ag-1: -0.3; D2 PAM-1: 0.7; D2 PAM-2: -1.9; D2 antag: 57.7*; D2 ag-2: 1.9; D3 arrestin ag: 6.8%; D2 ag-3: 0.6%

Results for O=C(Nc1ccnn1C1CCN(C/C=C/c2ccccc2)CC1)C1CCCC1 ?
D2 ag-1: 58.2*; D2 PAM-1: -21.2; D2 PAM-2: -18.1; D2 antag: 28.0; D2 ag-2: 4.2; D3 arrestin ag: -3.0%; D2 ag-3: 5.9%

Results for CC(=O)N1c2ccc(S(=O)(=O)NCC3CCC(C(=O)Nc4cc(C)cc(C)c4)CC3)cc2CC1C (stereo not given) ?
D2 ag-1: 0.1

What do the screens show for `C=CC[n+]1c(-c2ccc(C)cc2)csc1Nc1c(C)n(C)n(-c2ccccc2)c1=O`?
D2 PAM-2: -13.8; D2 ag-2: -0.8; D3 arrestin ag: -10.8%; D2 ag-3: 11.3%

Results for CCC(=O)N1CCc2cc(Br)cc(S(=O)(=O)CCC(=O)Nc3cccc(Cl)c3)c21 ?
D2 ag-1: -1.0; D2 PAM-1: -1.8

What do the screens show for `O=C(CN1C(=O)NC2(CCCC2)C1=O)Nc1nc(-c2ccc(F)cc2)cs1`?
D2 ag-1: 0.5; D2 PAM-1: 3.5; D2 PAM-2: 0.7; D2 antag: 12.7; D2 ag-2: -2.3; D3 arrestin ag: -6.8%; D2 ag-3: 2.7%

How did C[C@H](CO)N1C[C@H](C)[C@H](CN(C)C(=O)c2ccc3ccn(C)c3c2)OCc2cnnn2CCCC1=O do in these assays?
D2 PAM-2: 2.4; D2 ag-2: -8.8

How did CC(Nc1n[nH]c(=O)[nH]c1=O)C(=O)N/N=C/c1ccccc1 (stereo not given) do in these assays?
D2 ag-1: -0.5; D2 PAM-1: 8.7; D2 PAM-2: -6.7; D2 antag: 7.4; D2 ag-2: -5.0; D3 arrestin ag: -1.9%; D2 ag-3: -3.5%

How did COCCn1c(CN2CCN(c3cccc(Cl)c3)CC2)nc2c1c(=O)n(C)c(=O)n2C do in these assays?
D2 ag-1: 0.8; D2 PAM-1: -5.8; D2 PAM-2: -8.3; D2 antag: 3.2; D2 ag-2: -0.2

Results for COc1ccc(C(CNC(=O)CCNS(=O)(=O)c2ccc(Br)cc2)N2CCCC2)cc1 (stereo not given) ?
D2 ag-1: -0.1; D2 PAM-1: 16.0; D2 PAM-2: -37.3; D2 antag: -21.2; D2 ag-2: -5.8

How did Cc1nc(-c2nc(-c3c(C(=O)NNC(=O)Nc4cccc(Cl)c4)noc3C)cs2)cs1 do in these assays?
D2 ag-1: 40.0*; D2 PAM-1: -17.8; D2 PAM-2: 0.8; D2 antag: 49.3*; D2 ag-2: 4.3; D3 arrestin ag: -4.6%; D2 ag-3: 8.6%

How did CCOc1ccc(C(=O)N/N=C(\c2ccccc2)c2ccccn2)cc1 do in these assays?
D2 ag-1: -0.9; D2 PAM-1: 5.3; D2 PAM-2: -27.7; D2 antag: 21.5; D2 ag-2: -4.4; D3 arrestin ag: -23.1%; D2 ag-3: -10.9%

How did O=C(c1ccccc1)N1CCN(Cc2ccc3c(c2)OCO3)CC1 do in these assays?
D2 ag-1: 16.5; D2 PAM-1: -32.4; D2 PAM-2: -24.6; D2 antag: 7.6; D2 ag-2: -0.3

Results for CCn1cc(S(=O)(=O)c2ccc(C)cc2C)c(=O)c2cc(F)c(N3CCCCC3)cc21 ?
D2 ag-1: -0.9; D2 PAM-1: 2.0

How did CCN(c1ccccc1)C(CNS(=O)(=O)c1ccccc1)c1ccccc1 (stereo not given) do in these assays?
D2 ag-1: 0.7; D2 PAM-1: 8.6

Source: PubChem (National Center for Advancing Translational Sciences (NCATS))
